Experimental data as given in the supplement of paper PMC10849652.
Targets with a hit are over-represented here; the source holds about 7,900 in all. About 0.6% of all pairs of compound and target were hits.

Compound: c1cn2cc(-c3ccc4cn[nH]c4c3)nc(Nc3ccc(N4CCOCC4)cc3)c2n1 [entospletinib]
Test: log2 fold change, soluble protein after heating vs DMSO (PISA); higher = thermal stabilisation; K562 cells, 10 uM, 30 min; active = over 0.2 and 3.5 SD of the protein, either way, in both replicates (recomputed)
Outline: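 Aliquots of K562 cells (2×10^6 cells/mL) treated with 10 μM compound for 30 min were heated for 3 min over 48°C-58°C. After pooling and extraction in PBS with 0.5% NP-40 at 4°C, soluble protein from a 21,000xg, 90 min spin was quantified by TMTpro 16plex LC-MS/MS with channel sums equalised. Thermal stability is expressed against control samples, from duplicates, as a log2 fold change.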

Sequence of UniProt P03886 (P03886 whole entry, looked up): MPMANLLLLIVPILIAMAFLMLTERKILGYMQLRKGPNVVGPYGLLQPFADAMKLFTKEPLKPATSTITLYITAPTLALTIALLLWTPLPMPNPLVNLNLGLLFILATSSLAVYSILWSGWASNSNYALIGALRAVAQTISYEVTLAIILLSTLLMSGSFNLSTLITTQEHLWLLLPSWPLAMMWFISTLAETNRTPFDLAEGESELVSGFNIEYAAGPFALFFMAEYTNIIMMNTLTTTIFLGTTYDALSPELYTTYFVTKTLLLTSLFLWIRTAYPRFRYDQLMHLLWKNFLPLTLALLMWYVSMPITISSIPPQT
Sequence of UniProt Q6N063 (Q6N063 whole entry, looked up): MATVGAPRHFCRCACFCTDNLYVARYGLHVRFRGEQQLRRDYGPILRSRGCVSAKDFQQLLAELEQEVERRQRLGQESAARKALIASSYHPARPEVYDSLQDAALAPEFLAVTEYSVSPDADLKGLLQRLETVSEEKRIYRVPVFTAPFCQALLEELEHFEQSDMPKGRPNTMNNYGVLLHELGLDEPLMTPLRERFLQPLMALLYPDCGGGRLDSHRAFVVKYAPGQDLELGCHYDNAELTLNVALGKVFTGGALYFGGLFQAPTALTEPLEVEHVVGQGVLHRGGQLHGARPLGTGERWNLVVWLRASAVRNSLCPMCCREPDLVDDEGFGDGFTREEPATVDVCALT
Sequence of UniProt Q9HAN9 (Q9HAN9 whole entry, looked up): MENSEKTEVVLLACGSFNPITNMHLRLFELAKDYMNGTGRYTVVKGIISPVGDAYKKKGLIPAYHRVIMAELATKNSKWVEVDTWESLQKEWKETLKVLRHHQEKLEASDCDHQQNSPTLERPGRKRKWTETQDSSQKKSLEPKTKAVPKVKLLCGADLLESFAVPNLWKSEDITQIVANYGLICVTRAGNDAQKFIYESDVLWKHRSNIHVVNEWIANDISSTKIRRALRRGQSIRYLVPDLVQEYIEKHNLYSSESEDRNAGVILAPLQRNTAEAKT
Sequence of UniProt P56556 (P56556 whole entry, looked up): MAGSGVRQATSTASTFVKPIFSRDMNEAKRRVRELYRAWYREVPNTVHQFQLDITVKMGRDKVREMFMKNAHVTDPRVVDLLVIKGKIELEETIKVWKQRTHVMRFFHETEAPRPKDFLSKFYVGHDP
Sequence of UniProt Q9NWU1 (Q9NWU1 whole entry, looked up): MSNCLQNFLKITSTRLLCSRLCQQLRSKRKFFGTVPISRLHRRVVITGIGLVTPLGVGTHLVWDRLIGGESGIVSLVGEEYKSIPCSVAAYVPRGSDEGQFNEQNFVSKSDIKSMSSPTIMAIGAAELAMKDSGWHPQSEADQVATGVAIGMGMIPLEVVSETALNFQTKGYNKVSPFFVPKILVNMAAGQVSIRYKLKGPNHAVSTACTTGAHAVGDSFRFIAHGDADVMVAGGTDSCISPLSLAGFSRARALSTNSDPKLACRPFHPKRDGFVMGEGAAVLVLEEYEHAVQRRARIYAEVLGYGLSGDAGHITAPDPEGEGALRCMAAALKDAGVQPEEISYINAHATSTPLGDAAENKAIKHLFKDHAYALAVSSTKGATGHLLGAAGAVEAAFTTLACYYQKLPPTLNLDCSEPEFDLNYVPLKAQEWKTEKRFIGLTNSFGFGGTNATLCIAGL
Sequence of UniProt Q96IV0 (Q96IV0 whole entry, looked up): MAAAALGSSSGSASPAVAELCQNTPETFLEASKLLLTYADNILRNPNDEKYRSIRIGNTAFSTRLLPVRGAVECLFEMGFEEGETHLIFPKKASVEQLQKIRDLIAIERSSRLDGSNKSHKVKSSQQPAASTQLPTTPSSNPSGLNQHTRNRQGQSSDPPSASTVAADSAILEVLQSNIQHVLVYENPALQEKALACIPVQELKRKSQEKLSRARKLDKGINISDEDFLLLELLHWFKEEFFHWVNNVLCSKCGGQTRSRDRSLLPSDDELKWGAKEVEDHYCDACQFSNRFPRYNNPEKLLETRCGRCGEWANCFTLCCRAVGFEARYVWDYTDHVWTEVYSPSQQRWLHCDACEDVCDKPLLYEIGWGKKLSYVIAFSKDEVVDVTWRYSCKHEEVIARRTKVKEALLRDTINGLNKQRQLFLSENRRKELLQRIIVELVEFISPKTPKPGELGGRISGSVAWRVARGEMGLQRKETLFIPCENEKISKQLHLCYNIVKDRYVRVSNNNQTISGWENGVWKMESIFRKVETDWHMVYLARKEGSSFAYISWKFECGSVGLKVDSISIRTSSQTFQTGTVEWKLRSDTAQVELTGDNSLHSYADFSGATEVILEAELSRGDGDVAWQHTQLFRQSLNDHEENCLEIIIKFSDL
Sequence of UniProt Q5VVJ2 (Q5VVJ2 whole entry, looked up): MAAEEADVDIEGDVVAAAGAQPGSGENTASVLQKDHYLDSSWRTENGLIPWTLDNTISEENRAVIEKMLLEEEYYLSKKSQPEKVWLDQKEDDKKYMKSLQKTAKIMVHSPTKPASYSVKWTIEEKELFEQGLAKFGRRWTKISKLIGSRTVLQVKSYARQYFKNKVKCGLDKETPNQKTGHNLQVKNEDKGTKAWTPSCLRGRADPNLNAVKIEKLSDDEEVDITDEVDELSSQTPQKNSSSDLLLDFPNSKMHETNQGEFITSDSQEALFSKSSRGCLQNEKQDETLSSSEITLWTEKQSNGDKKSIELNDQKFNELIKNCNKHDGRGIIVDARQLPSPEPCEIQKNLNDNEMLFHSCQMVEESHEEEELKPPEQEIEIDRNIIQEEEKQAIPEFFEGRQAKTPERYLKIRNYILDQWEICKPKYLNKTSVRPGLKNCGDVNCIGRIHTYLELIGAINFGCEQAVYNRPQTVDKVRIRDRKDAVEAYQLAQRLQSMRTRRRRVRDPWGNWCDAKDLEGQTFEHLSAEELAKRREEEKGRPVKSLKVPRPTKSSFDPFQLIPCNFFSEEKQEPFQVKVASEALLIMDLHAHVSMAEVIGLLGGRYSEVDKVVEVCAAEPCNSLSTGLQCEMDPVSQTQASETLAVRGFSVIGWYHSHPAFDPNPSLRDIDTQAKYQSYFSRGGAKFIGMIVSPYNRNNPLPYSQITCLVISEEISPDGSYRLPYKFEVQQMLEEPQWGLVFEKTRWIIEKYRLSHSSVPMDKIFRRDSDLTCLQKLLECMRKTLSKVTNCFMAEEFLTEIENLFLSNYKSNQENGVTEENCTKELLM
Sequence of UniProt P57740 (P57740 whole entry, looked up): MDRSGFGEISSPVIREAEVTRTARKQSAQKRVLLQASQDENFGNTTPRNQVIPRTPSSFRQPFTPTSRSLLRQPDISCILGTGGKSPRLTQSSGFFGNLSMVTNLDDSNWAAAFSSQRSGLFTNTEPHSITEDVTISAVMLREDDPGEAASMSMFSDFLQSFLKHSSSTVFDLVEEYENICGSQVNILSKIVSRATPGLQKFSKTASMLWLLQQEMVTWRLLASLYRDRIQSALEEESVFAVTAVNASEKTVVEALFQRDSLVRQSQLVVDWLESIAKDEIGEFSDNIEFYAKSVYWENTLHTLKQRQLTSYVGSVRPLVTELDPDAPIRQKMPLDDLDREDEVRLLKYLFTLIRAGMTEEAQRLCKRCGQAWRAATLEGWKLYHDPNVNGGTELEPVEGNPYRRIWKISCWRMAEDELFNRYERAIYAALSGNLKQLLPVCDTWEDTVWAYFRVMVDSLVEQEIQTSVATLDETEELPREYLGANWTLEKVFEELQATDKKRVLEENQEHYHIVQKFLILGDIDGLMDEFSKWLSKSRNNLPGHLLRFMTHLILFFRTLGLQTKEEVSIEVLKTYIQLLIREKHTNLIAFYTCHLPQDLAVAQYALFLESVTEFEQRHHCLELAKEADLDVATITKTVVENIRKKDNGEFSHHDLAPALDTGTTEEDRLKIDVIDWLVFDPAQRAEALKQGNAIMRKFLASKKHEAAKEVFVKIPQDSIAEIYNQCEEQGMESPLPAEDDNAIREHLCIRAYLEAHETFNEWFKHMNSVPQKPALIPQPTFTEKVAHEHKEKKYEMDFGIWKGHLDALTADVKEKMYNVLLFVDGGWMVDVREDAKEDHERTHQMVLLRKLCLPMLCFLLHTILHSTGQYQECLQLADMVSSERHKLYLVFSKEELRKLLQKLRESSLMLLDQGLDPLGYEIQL
Sequence of UniProt B2RBV5 (B2RBV5 whole entry, looked up): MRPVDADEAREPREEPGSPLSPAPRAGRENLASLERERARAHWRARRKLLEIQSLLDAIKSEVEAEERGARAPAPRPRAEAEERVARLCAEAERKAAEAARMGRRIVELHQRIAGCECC

log2 fold change, inactive:
NUP107 (UniProt P57740) -0.072
NMNAT1 (UniProt Q9HAN9) 0.084
NA (UniProt B2RBV5) -0.058
NDUFA6 (UniProt P56556) -0.041
NAP1L1 (UniProt B7Z9C2) -0.081
MT-ND1 (UniProt P03886) 0.1
MYSM1 (UniProt Q5VVJ2) 0.141
MRPS18B (UniProt Q9Y676) 0.028
OXSM (UniProt Q9NWU1) -0.023
OGFOD2 (UniProt Q6N063) -0.003
NGLY1 (UniProt Q96IV0) 0.081
